# The list is not random: actives were taken first. Their share in the collection is about 2.9%.
# Hck-Nef inh – human Hck-Nef kinase inhibition. 220,000 compounds, 0.68% hits. Recombinant Hck-YEEI plus Nef, Z-Lyte FRET kinase assay. AID 463187. inhibition, % at 20 µM;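 active = Hck-Nef kinase inhibition above about 50%, limit read from the data; inactive = inhibition below that limit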;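 also: 0% = DMSO with Hck plus Nef and 100% = Hck alone without Nef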
# Target sequence (P08631 whole entry, looked up): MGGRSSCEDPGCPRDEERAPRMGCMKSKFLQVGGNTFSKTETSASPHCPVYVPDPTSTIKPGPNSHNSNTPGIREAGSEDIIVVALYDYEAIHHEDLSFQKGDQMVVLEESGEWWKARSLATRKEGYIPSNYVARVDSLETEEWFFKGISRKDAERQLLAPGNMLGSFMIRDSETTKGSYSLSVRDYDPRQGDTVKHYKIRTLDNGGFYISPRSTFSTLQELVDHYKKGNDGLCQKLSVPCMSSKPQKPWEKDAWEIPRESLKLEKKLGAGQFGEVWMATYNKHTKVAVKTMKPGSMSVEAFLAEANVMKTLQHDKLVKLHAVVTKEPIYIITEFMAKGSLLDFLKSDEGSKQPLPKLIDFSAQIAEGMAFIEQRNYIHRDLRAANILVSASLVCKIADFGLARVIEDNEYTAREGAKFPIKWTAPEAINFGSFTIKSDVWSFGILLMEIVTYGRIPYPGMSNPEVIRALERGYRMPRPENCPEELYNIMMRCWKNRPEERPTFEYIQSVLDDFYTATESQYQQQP
# Bim-Mcl-1 – human Bim-Mcl-1 interaction inhibition | inhibition, % at 10 µM | Bead-based flow cytometry, Bim peptide-Mcl-1 binding | Q07820 | AID 1009 | 190,000 compounds, 0.1% hits; in the data active = inhibition above about 40%;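 also: 0% = no compound tracer wells and 100% = peptide blocker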
# Pf gametocyte – inhibitors of late stage P. falciparum gametocyte viability | P. falciparum stage V gametocytes, ATP luminescence, 24 h | inhibition, % at 10.9 µM | 150,000 compounds, 0.065% hits | AID 743093;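 active = inhibition above the mean plus 3 SD of compounds within the control limits, set per campaign, cut at about 38% in these data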;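 also: 0% = DMSO wells and 100% = medium only without gametocytes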
# Mcl1 Noxa PPI – Mcl-1/Noxa interaction inhibition; Q07820; inhibition, % at 21.7 µM; TR-FRET Mcl-1/Noxa peptide binding, 2 h; AID 1022; 220,000 compounds, 1.5% hits;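 active = compounds that cut the protein-peptide binding signal by more than 50% relative to plate controls in a single-dose test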;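 also: His-tagged Mcl-1 with rhodamine Noxa BH3 peptide and terbium anti-His antibody; 0% = Mcl-1 plus Noxa peptide wells and 100% = peptide-only wells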
# 14-3-3 Bad PPI – disrupts binding of bovine 14-3-3 zeta to phospho-Bad peptide; P63103; TR-FRET 14-3-3zeta/Dy647-pBad peptide displacement, 1 h; inhibition, % at 21.7 µM; 220,000 compounds, 0.71% hits; AID 781;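 active = inhibition above about 70%, limit read from the data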;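 also: 0% = full 14-3-3 plus peptide FRET controls and 100% = background without 14-3-3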
# Mcl1 Bid PPI – Mcl-1/Bid interaction inhibition. TR-FRET Mcl-1/Bid-Dy647 peptide binding, 1536-well. Q07820. 220,000 compounds, 0.97% hits. inhibition, % at 21.7 µM;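 active = compounds that cut the binding signal by more than half at the single screening dose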;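 also: His-tagged Mcl-1 with europium anti-His antibody binding Bid BH3 peptide; 0% = Mcl-1 plus peptide wells and 100% = peptide-only wells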
# * marks the source's active call; other numbers are inactive results; . = no result shown; + = active, no number; [ ] = another dose, or the depositor's remark.
SMILES,Hck-Nef inh,Bim-Mcl-1,Pf gametocyte,Mcl1 Noxa PPI,14-3-3 Bad PPI,Mcl1 Bid PPI
Cc1ccc(-c2csc3ncnc(SCC(=O)NCc4ccc5c(c4)OCO5)c23)cc1,-1.2,0.0,.,-13.7,-13.7,-3.3
CC1=NN(C(N)=S)C(=O)C1N=Nc1ccc(O)cc1 (centres undefined),14.9,3.0,-0.8,78.3*,-10.3,-38.8
Cc1cc(N)ccc1N1CCCC1,2.9,32.0,.,82.8*,96.6*[fluorescence artefact?],-23.7
O=C(Nc1ccc2oc(-c3ccc(F)cc3)nc2c1)c1ccccc1F,2.1,4.0,.,-25.1,-0.1,-19.9
Cc1cnc(C)c(N2CCC(C(=O)NCc3cccs3)CC2)n1,1.1,-5.0,11.4,1.5,-18.0,-9.0
CCOC(=O)c1cccc(NC(=O)CCNS(=O)(=O)c2ccc3c(c2)CCN3C(=O)CC)c1,1.8,-4.0,.,21.3,2.5,70.4*
O=C(Nc1ccc(F)cc1)c1ccc(-n2cncn2)c([N+](=O)[O-])c1,-20.5,-2.0,-4.8,4.7,0.7,-10.1
CNC(=S)N1C2CCC1CC(NC(=O)NC13CC4CC(CC(C4)C1)C3)C2 (centres undefined),-0.9,0.0,.,-3.8,-5.2,-4.6
N#CC(C#N)=C1c2cc(S(N)(=O)=O)ccc2-c2ccc(S(N)(=O)=O)cc21,21.1,-5.0,10.9,49.7,81.2*,29.3
CC(C)CC(CC(C)C)=NNC(=O)c1ccc2c(c1)OCO2,22.7,-1.0,.,14.8,-13.6,1.6
Cc1noc(NS(=O)(=O)c2ccc(N3Cc4ccccc4C3=O)cc2)c1C,-1.4,-1.0,.,14.2,+[fluorescence artefact?],-29.3
CC(=O)Nc1ccc(-c2nc3c(C)cccc3[nH]2)cc1,8.1,0.0,.,12.6,72.3*,11.7
O=C(Oc1cccc(NC(=O)c2cccs2)c1)c1cccc(S(=O)(=O)N2CCCC2)c1,4.4,-1.0,6.0,6.0,-19.8,-27.1
Cc1c(O)ccc(/C=N/Nc2nc(-c3cccnc3)nc3ccccc23)c1O,0.7,.,12.4,89.2*,10.8,-10.6
Cc1ccc2cccc(N)c2n1,0.6,0.0,.,19.9,-3.2,-3.3
CCN(CC)c1ccc(CNc2nc3ccccc3n2CCN2CCCCC2)cc1,26.9,3.0,20.9,42.5,-5.5,-29.4
CCc1nnc(NS(=O)(=O)c2ccc(NC(=O)OC)cc2)s1,-0.6,.,0.3,18.5,-5.1,4.3
CC(=O)Nc1ccc(S(=O)(=O)NC2(C(F)(F)F)C(=O)Nc3c2c(=O)[nH]c(=O)n3Cc2ccco2)cc1 (centres undefined),-11.8,-7.0,-3.8,56.4*,3.8,-39.4
CC(C)Nc1ccc(C(CC(N)=O)NC(=O)c2ccc(Br)cc2)cc1[N+](=O)[O-] (centres undefined),24.5,.,-10.7,2.5,6.5,64.8*
Cc1ccnc(NS(=O)(=O)c2cccc3nsnc23)c1,-0.9,0.0,-25.1,10.5,66.3,-10.3
CCOC(=O)CSc1ccc(-c2nc3ccccc3[nH]2)cn1,-21.3,0.0,.,51.1*,9.7,-12.5
O=C(Nc1nc(-c2ccccn2)cs1)C1CC(=O)N(c2ccc3c(c2)OCCO3)C1 (centres undefined),8.5,0.0,8.0,70.7*,-12.9,-94.4
Cc1nc(S/C(=C\c2ccc(-c3ccc(C(=O)O)c(Cl)c3)o2)C(=O)O)n[nH]1,38.8,.,-7.5,92.5*,86.0*,54.5*
COc1ccc(NC(=O)Nc2nnc(-c3ccco3)s2)cc1,27.1,.,-2.9,23.2,-5.0,-46.1
Cc1cc(-c2nnc(-c3cccc(C(F)(F)F)c3)o2)no1,-2.2,.,23.3,11.6,2.0,-3.2
SMILES,Hck-Nef inh,Bim-Mcl-1,Pf gametocyte,Mcl1 Noxa PPI,14-3-3 Bad PPI,Mcl1 Bid PPI
Cn1cc(C(=O)Nc2ccc(F)c(Cl)c2)cn1,-2.4,-3.0,12.6,-3.5,-15.8,-13.4
COc1ccc(CNC(=O)/C=C/C(=O)O)cc1OC,-1.0,-3.0,8.8,-0.8,0.8,-9.7
C=CCN=C1SC(C)(C)C(=O)N1S(=O)(=O)c1ccc(C)cc1,-0.9,1.0,-28.3,6.5,95.2*,-22.3
O=c1oc(-c2ccco2)nc2c1cnn2-c1ccccc1,-0.3,-6.0,0.7,20.0,-0.8,0.8
Cc1ccc(-c2nn(C)c(=O)c3ccccc23)cc1CN1CCCCC1,6.2,.,16.7,16.4,-7.5,-34.2
O=C(N=Nc1c(O)[nH]c2ccc([N+](=O)[O-])cc12)c1ccccc1Cl,25.5,.,20.2,37.2,32.7,-7.3
Cc1nnc(Sc2c(N)n(C)c(=O)[nH]c2=O)s1,0.3,-1.0,.,18.5,-14.8,100.0*
CC(C)c1cccc(C(C)C)c1OC(=O)[C@H]1OC(C(C)(C)C)=C[C@@H]1c1ccccc1,.,.,6.5,.,.,.
CCN(CC)CCNC(=O)/C(=C/c1cn(C)c2ccccc12)NC(=O)c1ccc(OC)c(OC)c1,7.6,.,-9.7,3.0,-6.7,94.7*
CCN(CC)C(=O)COC(=O)c1cc(-c2ccc(OC)cc2)nc2ccccc12,3.7,-4.0,.,-8.0,5.8,96.8*
COc1ccc(CC(=O)NCc2ccccc2)cc1,.,.,-19.4,.,.,.
Cn1c(=O)c(C(=O)NCCO)c(O)c2ccccc21,10.2,-11.0,-4.0,-41.7,6.0,7.9
Cc1ccccc1Nc1nc(-c2cccnc2)nc2ccccc12,-50.8,0.0,.,10.9,2.4,-6.4
COc1cccc(NC(=O)C(NCC(C)(C)CN(C)C)c2ccccc2)c1 (centres undefined),4.3,-3.0,.,34.5,70.3*,32.1
CC1CCN(C(=O)c2cc(N3C(=O)C4C5CCC(C5)C4C3=O)ccc2Cl)CC1 (centres undefined),20.5,-2.0,.,16.7,-6.2,-13.5
CCCCCCC(=O)Oc1ccc(N2C(=O)CCC2=O)cc1,15.6,2.0,20.1,55.2*,1.9,5.3
Cc1ccc(-c2ccc(/C=C3/NC(=O)NC3=O)o2)cc1[N+](=O)[O-],15.3,2.0,1.4,76.7*,90.3*[fluorescence artefact?],73.0*
C/C=C(\C)CN1CCN(c2ccccc2F)CC1,-0.5,-5.0,.,24.5,13.5,53.4*
O=C(NC(=O)N1CCN(c2ccc([N+](=O)[O-])cn2)CC1)c1ccccc1F,18.6,.,4.8,3.2,1.1,-3.1
COC(=O)C1CCCN1C(C(=O)NC1CCCCC1)c1ccc(Cl)cc1 (centres undefined),-5.0,-2.0,.,-10.3,0.7,-0.5
O=C(Nc1nc2ccccc2[nH]1)c1ccc(Cl)c([N+](=O)[O-])c1,21.3,0.0,1.3,81.9*,35.2,8.9
O=C(CSc1nnc(-c2ccncc2)o1)NCc1ccccc1Cl,3.7,0.0,-2.4,1.0,-2.5,100.8*
O=C(O)/C=C/C(=O)Nc1ccc(Oc2ccc(NC(=O)/C=C/C(=O)O)cc2)cc1,0.4,0.0,.,65.8*,11.4,-21.0
CC(=O)Oc1cc2oc(=O)cc(C)c2cc1OC(C)=O,68.2*,-5.0,-15.5,7.8,-4.0,-7.0
Cc1cccc(NC(=O)CC2NCCNC2=O)c1 (centres undefined),0.5,1.0,.,-7.3,-11.3,-19.6
c1ccc(Cn2nnc3c(NCc4ccc5c(c4)OCO5)ncnc32)cc1,33.7,.,-6.5,-14.6,21.5,52.2*

# Assay outcomes: PubChem, several laboratories
